For experiment [1], the system named is BMPR1B. On the set-up: species or system human, MV4-11 + K-562 + COLO205 + SK-N-BE2 + OVCAR-8. Particulars: read-out: apparent Kd, n = 1.
The test system of experiment [2] is CAMK2B. On the set-up: species or system human, MV4-11 + K-562 + COLO205 + SK-N-BE2 + OVCAR-8. Particulars: read-out: apparent Kd; compound concentrations: 100 nM and 1000 nM (sheet 'Samples'), CATDS: 6.4404686092337498E-3; n = 1.
Experiment [3] deals with CDK13. On the set-up: species or system human, MV4-11 + K-562 + COLO205 + SK-N-BE2 + OVCAR-8. The settings on record: read-out: apparent Kd, compound concentrations: 100 nM and 1000 nM (sheet 'Samples'), n = 1.
Experiment [4] deals with MAP3K6. On the set-up: species or system human, MV4-11 + K-562 + COLO205 + SK-N-BE2 + OVCAR-8. The settings on record: read-out: apparent Kd; compound concentrations: 100 nM and 1000 nM (sheet 'Samples'), CATDS: 4.1891325824414301E-3; n = 1.
Experiment [5] has as its system PI4KB. On the set-up: species or system human, MV4-11 + K-562 + COLO205 + SK-N-BE2 + OVCAR-8. Particulars: read-out: apparent Kd; compound concentrations: 100 nM and 1000 nM (sheet 'Samples'), CATDS: 8.6005526131726403E-3; n = 1.
Experiment [6] concerns PIK3CB. On the set-up: species or system human, MV4-11 + K-562 + COLO205 + SK-N-BE2 + OVCAR-8. The settings on record: read-out: apparent Kd; compound concentrations: 100 nM and 1000 nM (sheet 'Samples'), CATDS: 8.3047003401232992E-3; n = 1.
Experiment [7] has as its system WEE1. On the set-up: species or system human, MV4-11 + K-562 + COLO205 + SK-N-BE2 + OVCAR-8. The settings on record: read-out: apparent Kd, n = 1.
In experiment [8] the test system is PDXK. On the set-up: species or system human, MV4-11 + K-562 + COLO205 + SK-N-BE2 + OVCAR-8. Particulars: read-out: apparent Kd; compound concentrations: 100 nM and 1000 nM (sheet 'Samples'), CATDS: 3.03985195702474E-2; n = 1.
Experiment [9] deals with GSK3A. On the set-up: species or system human, MV4-11 + K-562 + COLO205 + SK-N-BE2 + OVCAR-8. The settings on record: compound concentrations:0.3nM, 1nM, 3nM, 10nM, 30nM, 100nM, 300nM, by the legend:Standard error of the EC50 estimation as provided by the drc package.; for Kd: read-out: apparent Kd.
Experiment [10] has as its system GSK3B. On the set-up: species or system human, MV4-11 + K-562 + COLO205 + SK-N-BE2 + OVCAR-8. The settings on record: compound concentrations:0.3nM, 1nM, 3nM, 10nM, 30nM, 100nM, 300nM, by the legend:Standard error of the EC50 estimation as provided by the drc package.; for Kd: read-out: apparent Kd.
In experiment [11] the test system is LATS1. On the set-up: species or system human, MV4-11 + K-562 + COLO205 + SK-N-BE2 + OVCAR-8. The settings on record: compound concentrations:0.3nM, 1nM, 3nM, 10nM, 30nM, 100nM, 300nM, by the legend:Standard error of the EC50 estimation as provided by the drc package.; for Kd: read-out: apparent Kd.
Experiment [12] concerns PKN1. On the set-up: species or system human, MV4-11 + K-562 + COLO205 + SK-N-BE2 + OVCAR-8. Particulars: compound concentrations:0.3nM, 1nM, 3nM, 10nM, 30nM, 100nM, 300nM, by the legend:Standard error of the EC50 estimation as provided by the drc package.; for Kd: read-out: apparent Kd.
Experiment [13] deals with PRKX. On the set-up: species or system human, MV4-11 + K-562 + COLO205 + SK-N-BE2 + OVCAR-8. Particulars: compound concentrations:0.3nM, 1nM, 3nM, 10nM, 30nM, 100nM, 300nM, by the legend:Standard error of the EC50 estimation as provided by the drc package.; for Kd: read-out: apparent Kd.
Experiment [14] concerns ILK. On the set-up: species or system human, MV4-11 + K-562 + COLO205 + SK-N-BE2 + OVCAR-8. Particulars: read-out: apparent Kd; compound concentrations: 100 nM and 1000 nM (sheet 'Samples'), CATDS: 0.188303369583949; n = 1.
Experiment [15] deals with CDK1_CycB1. The settings on record: Highest Assay Concentration (M): 9.9999999999999995E-7.
Experiment [16] concerns CK2alpha1. The settings on record: Highest Assay Concentration (M): 9.9999999999999995E-7.
Experiment [17] concerns CK2alpha2. Particulars: Highest Assay Concentration (M): 9.9999999999999995E-7.
The mark [18] stands for this setting: compound concentrations:100 nM and 1000 nM (sheet 'Samples').
Where [19] appears, read: 1000nM,R2:0.98330827393916598,slope:1.45562792091779,EC50 Standard Error.
Setting [20] is: 1000nM,R2:0.96555674920545798,slope:0.96794765422259599,EC50 Standard Error.
Setting [21] is: 1000nM,R2:0.97889671835051595,slope:1.6751561590983699,EC50 Standard Error.
[22] abbreviates: 1000nM,R2:0.97867991540409105,slope:0.79419686113227705,EC50 Standard Error.
[23] abbreviates: 1000nM,R2:0.94127289372754697,slope:1.4629649923763099,EC50 Standard Error.
The mark [24] stands for this setting: 1000nM,R2:0.98891896520214295,slope:0.86644868747919301,EC50 Standard Error.
[25] abbreviates: 1000nM,R2:0.97796062612419798,slope:0.95181625856524898,EC50 Standard Error.
The mark [26] stands for this setting: 1000nM,R2:0.99282697672558795,slope:1.31312375653091,EC50 Standard Error.
The mark [27] stands for this setting: 1000nM,R2:0.99748458534068796,slope:1.1297658372901001,EC50 Standard Error.
Setting [28] is: 1000nM,R2:0.99104054700331501,slope:1.8352310088782899,EC50 Standard Error.

Where two headings read alike, the source gives them in different places.

Here are results for eight molecules from paper PMC11062922 (Nature Chemical Biology, 2023).

Broadly, the EC50 is the concentration at which the effect is half-maximal. A word on the IC50: it is the concentration that gives 50% inhibition.
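For EC50 in this document: competition pulldown with Kinobeads ε in cell lysates, inhibitor preincubated 45 min at 4 °C, bound kinases quantified by LC–MS/MS against DMSO control.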
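For Kd in this document: competition pulldown with Kinobeads ε in cell lysates, inhibitor preincubated 45 min at 4 °C, bound kinases quantified by LC–MS/MS against DMSO control.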

Consider `Cn1ncc2c(N)ncnc21` [SKF-18267], for which the potency estimated from few doses in [1] (compound concentrations: 100 nM and 1000 nM (sheet 'Samples'), CATDS: 8.9058122855820206E-3) is 311 nM; in [2], 514 nM; in [3] (CATDS: 3.42159578661501E-3) it was 2090 nM; in [4], 1190 nM; in experiment [5], 328 nM; in experiment [6] it was 345 nM. For the same molecule, the potency estimated from few doses in experiment [7] (compound concentrations: 100 nM and 1000 nM (sheet 'Samples'), CATDS: 4.2054880043609797E-3) was 1180 nM.
Turning to `CN(c1ccc(NC(=O)N2CCN(CCCN3CCOCC3)CC2)cc1)c1ccnc(Nc2ccc(CS(C)(=O)=O)cc2)n1.Cl` [GW830899A], in experiment [8], the potency estimated from few doses is 617 nM.
For the molecule `CNC(=O)c1ccccc1Nc1nc(Nc2ccc(N3CCOCC3)cc2)ncc1Cl.Cl` [GSK1576028A], the values for the potency estimated from few doses in [1] (setting [18]) and in experiment [7] (setting [18]) were 429 nM and 20.5 nM, respectively.
Consider `CCn1c(-c2nonc2N)nc2c(C#CC(C)(C)O)nc(OCCNC)cc21.Cl` [GSK949675A], for which the EC50 was 167 nM in experiment [9] (setting [19]); 322 nM in [10] (setting [20]); 238 nM in [11] (setting [21]); 4240 nM in experiment [12] (setting [22]); 221 nM in experiment [13] (setting [23]). Besides, the Kd in [9] (setting [19]) was 104 nM; in experiment [10] (setting [20]), 171 nM; in experiment [11] (setting [21]), 238 nM; in [12] (setting [22]) it was 4230 nM; in experiment [13] (setting [23]), 221 nM.
Take `Cc1cccc2c(-c3ccncn3)c(-c3ccc(F)cc3)nn12` [GW515532X]: the potency estimated from few doses in [3] (CATDS: 0.21960096407146401) was 1800 nM.
For `CCn1c(-c2nonc2N)nc2c(C#CC(C)(C)O)nc(OCCN)cc21.CCn1c(-c2nonc2N)nc2c(C#CC(C)(C)O)nc(OCCN)cc21.Cl.Cl` [GSK902056A], the EC50 in experiment [9] (setting [24]) was 173 nM; in experiment [10] (setting [25]), 296 nM; in experiment [11] (setting [26]) it was 87.4 nM; in experiment [12] (setting [27]) it was 92.3 nM; in experiment [13] (setting [28]), 127 nM. Further, the Kd in experiment [9] (setting [24]) is 164 nM; in [10] (setting [25]) it was 288 nM; in [11] (setting [26]), 87.4 nM; in [12] (setting [27]) it was 92.3 nM; in experiment [13] (setting [28]), 127 nM.
For `O=C1N=C(Nc2ccccc2)S/C1=C\c1ccc2ncccc2c1` [RO4493940-000], the potency estimated from few doses in [14] is 1500 nM. Moreover, the IC50 was 2.88e-06 M in [15], 6.67e-08 M in experiment [16] and 5.11e-08 M in [17].
Take `COc1cc(Nc2ncc3c(C)nc(-c4cc5ccccc5[nH]4)n3n2)cc(OC)c1OC` [GW869516X]: the IC50 was found to be 1.97e-06 M in experiment [15], 8.51e-08 M in [16] and 3.37e-08 M in [17].
